Assay results reported in PubChem BioAssay AID1159580 (chemical genetic matrix, 2015).
“And” between values parts separate entries of the source, which are not always exact repeats. Identical values can stand only once. The campaign covered roughly 5,500 compounds. About 2,000 (36%) were called active. Inconclusive results (about 18%) are left out. Cut-off read from the data, not from the text of the source: active = normalized growth mostly below about 0.91 (no sharp cut-off); inconclusive = no clear call, values can overlap the other calls; inactive = mostly above about 0.92. Some of the results follow.

Test: chemical genetic growth profiling, strain panel (AID 1159580);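 note: tested at 20 µM; growth read once vehicle control cultures reached saturation at 30 °C; 1 = growth at the plate median or of vehicle wells; lower values mean less growth of the strain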
Settings: S. cerevisiae deletion strains, growth OD

Measured: normalized growth

CC(=O)OCC1=C(C(=O)O)N2C(=O)[C@@H](NC(=O)Cc3cccs3)[C@H]2SC1
inactive: locus YAL013W, strain DEP1, active compounds read low 0.991 | locus YAL021C, strain ccr4, active compounds read low 1.03 | locus YAL026C, strain drs2, active compounds read low 0.991 | locus YAL030W, strain snc1, active compounds read low 1.02 | locus YBL061C, strain skt5, active compounds read low 1.03 | locus YBR009C, strain hhf1, active compounds read low 0.974 | locus YBR021W, strain FUR4, active compounds read low 1.01 | locus YBR023C, strain chs3, active compounds read low 1.03 | locus YBR171W, strain sec66, active compounds read low 1.02 | locus YBR229C, strain ROT2, active compounds read low 0.948 | locus YBR231C, strain swc5, active compounds read low 0.988 | locus YBR279W, strain paf1, active compounds read low 0.987 | locus YCL011C, strain gbp2, active compounds read low 0.973 | locus YCL016C, strain dcc1, active compounds read low 0.986 | locus YCL029C, strain bik1, active compounds read low 0.984 | locus YCL069W, strain vba3, active compounds read low 1.01 | locus YCR088W, strain abp1, active compounds read low 1.01 | locus YDL005C, strain med2, active compounds read low 1.03 | locus YDL035C, strain GPR1, active compounds read low 0.96 | locus YDL040C, strain nat1, active compounds read low 1.02 | locus YDL074C, strain BRE1, active compounds read low 0.993 | locus YDL101C, strain DUN1, active compounds read low 0.989 | locus YDL134C, strain PPH21, active compounds read low 0.959 | locus YDL185W, strain tfp1, active compounds read low 0.965 | locus YDL192W, strain arf1, active compounds read low 0.977 | locus YDR001C, strain nth1, active compounds read low 1.02 | locus YDR069C, strain doa4, active compounds read low 1.03 | locus YDR101C, strain arx1, active compounds read low 0.972 | locus YDR137W, strain rgp1, active compounds read low 0.962 | locus YDR150W, strain NUM1, active compounds read low 0.983 | locus YDR159W, strain sac3, active compounds read low 1.05 | locus YDR162C, strain NBP2, active compounds read low 0.948 | locus YDR195W, strain ref2 1.04 | locus YDR297W, strain sur2, active compounds read low 1.02 | locus YDR318W, strain mcm21, active compounds read low 0.991 | locus YDR334W, strain swr1, active compounds read low 0.986 | locus YDR335W, strain msn5, active compounds read low 0.99 | locus YDR388W, active compounds read low 0.981 | locus YDR392W, strain spt3, active compounds read low 0.959 | locus YDR502C, strain sam2, active compounds read low 0.997 | locus YEL003W, strain gim4, active compounds read low 1 | locus YEL037C, strain rad23, active compounds read low 1 | locus YEL061C, strain CIN8 (second series), active compounds read low 1.01 | locus YEL061C, strain CIN8, active compounds read low 0.984 | locus YER015W, strain faa2, active compounds read low 0.972 | locus YER016W, strain bim1, active compounds read low 0.987 | locus YER110C, active compounds read low 0.972 | locus YER111C, strain swi4, active compounds read low 0.995 | locus YER155C, strain BEM2 (second series), active compounds read low 1 | locus YER155C, strain BEM2, active compounds read low 1 | locus YER167W, strain BCK2, active compounds read low 0.986 | locus YFR010W, strain ubp6, active compounds read low 1.01 | locus YGL078C, strain dbp3, active compounds read low 0.987 | locus YGL086W, strain mad1, active compounds read low 0.979 | locus YGL167C, strain pmr1, active compounds read low 1.02 | locus YGL173C, strain kem1, active compounds read low 0.987 | locus YGL227W, strain vid30, active compounds read low 1.04 | locus YGL240W, strain doc1, active compounds read low 1.06 | locus YGL248W, strain PDE1, active compounds read low 1.01 | locus YGL253W, strain hxk2, active compounds read low 1 | locus YGR135W, strain pre9, active compounds read low 1.04 | locus YGR252W, strain gcn5, active compounds read low 1.03 | locus YHR013C, strain ard1, active compounds read low 1.03 | locus YHR027C, strain rpn1, active compounds read low 0.994 | locus YHR030C, strain SLT2, active compounds read low 0.977 and 0.94 | locus YHR079C, strain IRE1 (second series), active compounds read low 0.995 | locus YHR079C, strain IRE1, active compounds read low 0.976 | locus YHR094C, strain hxt1, active compounds read low 0.982 | locus YHR129C, strain ARP1, active compounds read low 0.984 | locus YHR142W, strain chs7, active compounds read low 0.995 | locus YHR200W, strain rpn10, active compounds read low 0.983 | locus YIL066C, strain RNR3, active compounds read low 0.972 | locus YIL073C, strain SPO22, active compounds read low 1.04 | locus YIL125W, strain kgd1, active compounds read low 0.983 | locus YIR030C, strain dcg1, active compounds read low 0.99 | locus YJL092W, strain hpr5, active compounds read low 1.01 | locus YJL095W, strain BCK1 (second series), active compounds read low 1 | locus YJL095W, strain BCK1, active compounds read low 1.05 and 0.96 | locus YJL115W, strain asf1, active compounds read low 1.02 | locus YJL129C, strain trk1, active compounds read low 1.05 | locus YJL134W, strain LCB3, active compounds read low 0.99 | locus YJL154C, strain vps35, active compounds read low 1.02 | locus YJL164C, strain tpk1, active compounds read low 0.972 | locus YJL166W, strain qcr8, active compounds read low 0.996 | locus YJL168C, strain set2, active compounds read low 0.986 | locus YJL187C, strain SWE1 (second series), active compounds read low 1.01 | locus YJL187C, strain SWE1, active compounds read low 1.01 | locus YJR043C, strain POL32, active compounds read low 0.963 | locus YJR066W, strain TOR1, active compounds read low 0.995 | locus YJR075W, strain HOC1, active compounds read low 1 | locus YKL009W, strain mrt4, active compounds read low 1 | locus YKL068W, active compounds read low 0.977 | locus YKL085W, strain MDH1 (second series), active compounds read low 0.966 | locus YKL085W, strain MDH1, active compounds read low 0.966 | locus YKL160W, strain elf1, active compounds read low 1.01 | locus YKR001C, strain vps1, active compounds read low 0.986 | locus YKR026C, strain gcn3, active compounds read low 1.04 | locus YKR091W, strain srl3, active compounds read low 0.999 | locus YLL001W, strain dnm1, active compounds read low 0.992 | locus YLL026W, active compounds read low 1.02 | locus YLL041C, strain sdh2, active compounds read low 1.02 | locus YLR027C, strain aat2, active compounds read low 1.01 | locus YLR039C, strain RIC1, active compounds read low 0.986 | locus YLR058C, strain SHM2, active compounds read low 0.978 | locus YLR102C, strain apc9, active compounds read low 0.987 | locus YLR113W, strain HOG1, active compounds read low 0.971 | locus YLR221C, strain rsa3, active compounds read low 0.996 | locus YLR258W, strain gsy2, active compounds read low 1 | locus YLR262C, strain YPT6 (second series), active compounds read low 1.01 | locus YLR262C, strain YPT6, active compounds read low 0.937 | locus YLR268W, strain sec22, active compounds read low 0.975 | locus YLR320W, strain mms22, active compounds read low 0.978 | locus YLR330W, strain CHS5, active compounds read low 0.99 | locus YLR342W, strain FKS1 (second series), active compounds read low 1 | locus YLR342W, strain FKS1, active compounds read low 0.992 | locus YLR357W, strain rsc2, active compounds read low 0.991 | locus YLR370C, strain arc18, active compounds read low 1 | locus YLR371W, strain rom2, active compounds read low 0.998 | locus YLR384C, strain iki3, active compounds read low 1.03 | locus YLR418C, strain cdc73, active compounds read low 1.01 | locus YML016C, strain PPZ1, active compounds read low 0.996 | locus YML032C, strain rad52, active compounds read low 0.98 | locus YML120C, strain ndi1, active compounds read low 1 | locus YML124C, strain tub3, active compounds read low 0.985 | locus YMR058W, strain fet3, active compounds read low 0.923 | locus YMR078C, strain ctf18, active compounds read low 0.986 | locus YMR125W, strain sto1, active compounds read low 1.03 | locus YMR129W, active compounds read low 1.02 | locus YMR205C, strain PFK2, active compounds read low 1.02 | locus YMR223W, strain ubp8, active compounds read low 1.01 | locus YMR231W, strain pep5, active compounds read low 1.01 | locus YMR263W, strain SAP30, active compounds read low 0.998 | locus YMR307W, strain GAS1, active compounds read low 0.898 | locus YNL067W, strain RPL9B, active compounds read low 1.01 | locus YNL071W, strain lat1, active compounds read low 0.994 | locus YNL183C, strain NPR1, active compounds read low 0.919 | locus YNL209W, strain ssb2, active compounds read low 1 | locus YNL233W, strain BNI4, active compounds read low 1.03 | locus YNL248C, strain rpa49, active compounds read low 0.993 | locus YNL250W, strain rad50, active compounds read low 0.995 | locus YNL271C, strain bni1, active compounds read low 1 | locus YNL298W, strain CLA4, active compounds read low 0.979 | locus YNL307C, strain MCK1, active compounds read low 0.988 | locus YNL322C, strain KRE1 (second series), active compounds read low 1.01 | locus YNL322C, strain KRE1, active compounds read low 0.989 | locus YNR049C, strain mso1, active compounds read low 1.02 | locus YNR052C, strain pop2, active compounds read low 0.985 | locus YOL006C, strain TOP1, active compounds read low 1.13 | locus YOL012C, strain htz1 0.756 | locus YOL147C, strain pex11, active compounds read low 0.986 | locus YOR001W, strain rrp6, active compounds read low 1.02 | locus YOR061W, strain CKA2, active compounds read low 0.968 | locus YOR069W, strain VPS5, active compounds read low 0.987 | locus YOR070C, strain gyp1, active compounds read low 0.995 | locus YOR080W, strain dia2, active compounds read low 1.02 | locus YOR083W, strain WHI5, active compounds read low 0.993 | locus YOR106W, strain vam3, active compounds read low 0.981 | locus YOR136W, strain idh2, active compounds read low 0.983 | locus YOR144C, strain elg1, active compounds read low 0.988 | locus YOR184W, strain ser1, active compounds read low 1 | locus YOR231W, strain MKK1, active compounds read low 0.972 | locus YOR265W, strain rbl2, active compounds read low 1.02 | locus YOR270C, strain vph1, active compounds read low 0.925 | locus YOR290C, strain snf2, active compounds read low 0.992 | locus YOR316C, strain cot1, active compounds read low 0.973 | locus YPL051W, strain arl3, active compounds read low 0.995 | locus YPL055C, strain LGE1, active compounds read low 0.989 | locus YPL078C, strain atp4, active compounds read low 1.02 | locus YPL106C, strain sse1, active compounds read low 0.945 | locus YPL240C, strain hsp82, active compounds read low 1.04 | locus YPL256C, strain CLN2, active compounds read low 0.962 | locus YPR119W, strain clb2, active compounds read low 0.984 | locus YPR141C, strain kar3, active compounds read low 0.983 | locus YPR163C, strain tif3, active compounds read low 0.984 | locus YPR167C, strain met16, active compounds read low 0.997 | strain wtn01, active compounds read low 1
